Values joined by “and” are separate entries in the source; they are usually repeats but may differ in a detail not shown here. Equal entries are not always repeated. A number with no mark means an inactive call. Results filed as inconclusive are left out. Active and inactive are the calls of the source.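 How the source made its calls, unless noted: active means compounds whose dose series gives a full or clear partial fitted curve of increased nuclear translocation; inconclusive means weak partial curve or effect only at the top dose; inactive means no dose-dependent translocation response.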 Bounds are passed on as bounds.

The source of these data is PubChem BioAssay (NCATS).

Glucocorticoid receptor (Homo sapiens), sequence (P04150 whole entry, looked up): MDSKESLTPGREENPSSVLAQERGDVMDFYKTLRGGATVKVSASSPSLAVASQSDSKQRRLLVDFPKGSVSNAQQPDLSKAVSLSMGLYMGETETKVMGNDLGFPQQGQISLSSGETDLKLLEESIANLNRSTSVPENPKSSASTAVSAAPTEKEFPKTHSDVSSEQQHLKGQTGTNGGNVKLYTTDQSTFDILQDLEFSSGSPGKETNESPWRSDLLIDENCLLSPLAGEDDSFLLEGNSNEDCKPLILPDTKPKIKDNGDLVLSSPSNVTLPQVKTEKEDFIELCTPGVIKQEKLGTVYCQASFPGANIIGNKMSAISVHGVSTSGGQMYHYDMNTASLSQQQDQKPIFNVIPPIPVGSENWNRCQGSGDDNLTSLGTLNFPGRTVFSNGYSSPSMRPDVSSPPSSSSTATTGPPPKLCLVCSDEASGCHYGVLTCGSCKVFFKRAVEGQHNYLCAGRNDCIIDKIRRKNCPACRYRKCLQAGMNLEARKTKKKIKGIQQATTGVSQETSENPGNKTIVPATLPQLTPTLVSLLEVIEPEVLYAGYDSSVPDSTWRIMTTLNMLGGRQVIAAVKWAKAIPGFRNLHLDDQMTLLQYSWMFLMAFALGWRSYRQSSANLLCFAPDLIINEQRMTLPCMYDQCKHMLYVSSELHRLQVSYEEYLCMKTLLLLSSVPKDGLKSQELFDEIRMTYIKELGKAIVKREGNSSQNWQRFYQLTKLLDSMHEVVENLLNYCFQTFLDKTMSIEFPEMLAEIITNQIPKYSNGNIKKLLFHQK

Tested on in one experiment: not listed separately
Description: Stat Signaling Pathway (AID 446; active means well fitted curve in either direction with a large enough effect, not every such curve was filed as active;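 further: ME-180 cervical cancer cells given 40 pM IL-6 alongside compound; SIE-controlled beta-lactamase reporter measured as 460/530 nm FRET emission ratio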). Conditions: ME-180 (cervical carcinoma) SIE beta-lactamase reporter, IL-6 stimulated, 5 h; series mostly up to 17.2 µM. The method, boiled down: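 IL-6/STAT signaling read in ME-180 cells via an SIE beta-lactamase reporter. Stimulus was 40 pM IL-6 (its AC50) for 5 hrs, so both activation and inhibition register.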
On to `NCC1CCC(C(=O)O)CC1` (stereo not drawn), for which the outcome was inactive.

On to `CN(C)c1ccccc1CN1CCCN(Cc2ccccc2N(C)C)C1c1ccncc1`, for which the outcome was inactive.

Take `Cc1cc2nc3c(=O)[nH]c(=O)nc-3n(CC(O)C(O)C(O)CO)c2cc1C` (stereo not drawn): the outcome was inactive.

Take `CC(NCCc1ccc(O)cc1)C(O)c1ccc(O)cc1` (stereo not drawn): the outcome was inactive.

Take `NC(=O)c1nnn(Cc2cc(Cl)c(C(=O)c3ccc(Cl)cc3)c(Cl)c2)c1N`: the result was inactive.

Turning to `NS(=O)(=O)c1cc(Cl)c(Cl)c(S(N)(=O)=O)c1`, the result was inactive.

For the molecule `CN(C)CCN(Cc1ccc(Cl)cc1)c1ccccn1`, the result was inactive.

Turning to `C=C1c2cccc(O)c2C(O)=C2C(=O)[C@@]3(O)C(O)=C(C(N)=O)C(=O)[C@@H](N(C)C)[C@@H]3[C@@H](O)[C@H]12`, the molecule was called inactive.

As for `CN[C@H]1[C@@H](O[C@@H]2[C@H](O[C@@H]3[C@@H](O)[C@@H](O)[C@@H](N=C(N)N)[C@@H](O)[C@@H]3N=C(N)N)O[C@H](C)[C@@]2(O)C=O)O[C@@H](CO)[C@@H](O)[C@H]1O`, the molecule was classed as inactive.

The next experiment addresses Glucocorticoid receptor (Homo sapiens) (UniProt P04150). Description: GR-GFP Redistribution (AID 450). Further: potency means the concentration at half of the fitted maximal effect. Conditions: U2OS GR-GFP nuclear translocation, laser cytometry, 2 h.
On to `Cc1cc(NC(=O)Nc2ccc(N(C)C)cc2)c2cc(F)cc(F)c2n1`, for which the Potency is more than 46 µM.

Take `CN(C)c1ccccc1CN1CCCN(Cc2ccccc2N(C)C)C1c1ccncc1`: the Potency is more than 46 µM.

On to `CCCCC(C=O)NC(=O)C(CC(C)C)NC(=O)OCc1ccccc1` (stereo not drawn), for which the Potency was more than 46 µM.

On to `Cc1ccc(NC(=O)c2cccc(N(C)C)c2)cc1NC(=O)c1ccc(O)cc1`, for which the Potency was more than 46 µM.

With `CC1C(=O)OC2C(O)C34C5CC(C(C)(C)C)C36C(OC(=O)C6O)OC4(C(=O)O5)C12O` (stereo not drawn), the Potency was more than 46 µM.

Regarding `COc1nccc(-c2c(-c3ccc(F)cc3)ncn2C2CCC(O)CC2)n1` (stereo not drawn), the Potency is more than 46 µM.

Consider `CCC(=C(CC)c1ccc(O)cc1)c1ccc(O)cc1`, for which the Potency was more than 20.6 µM.

Take `CCCCC[C@H](O)C=C[C@H]1[C@H](O)CC(=O)[C@H]1CCCCCCC(=O)O`: the Potency was more than 46 µM.

Regarding `O=c1cc(-c2ccc(O)c(O)c2)oc2cc(O)cc(O)c12`, the Potency was > 20.6 µM and > 46 µM.

Consider `COc1ccc(CCN(C)CCCOc2ccc(S(=O)(=O)c3[nH]c4ccccc4c3C(C)C)cc2)cc1OC`, for which the Potency is more than 46 µM.

Turning to `CN1CCN2c3ncccc3Cc3ccccc3C2C1` (stereo not drawn), the Potency is more than 46 µM.

`Cc1cc2nc3c(=O)[nH]c(=O)nc-3n(CC(O)C(O)C(O)CO)c2cc1C` (stereo not drawn): the Potency was more than 20.6 µM.

As to `CC(NCCc1ccc(O)cc1)C(O)c1ccc(O)cc1` (stereo not drawn), the Potency is more than 20.6 µM.

`NC(=O)c1nnn(Cc2cc(Cl)c(C(=O)c3ccc(Cl)cc3)c(Cl)c2)c1N`: the Potency was more than 46 µM.

In the case of `NS(=O)(=O)c1cc(Cl)c(Cl)c(S(N)(=O)=O)c1`, the Potency is more than 20.6 µM.

For `CN(C)CCN(Cc1ccc(Cl)cc1)c1ccccn1`, the Potency was more than 20.6 µM.

Consider `C=C1c2cccc(O)c2C(O)=C2C(=O)[C@@]3(O)C(O)=C(C(N)=O)C(=O)[C@@H](N(C)C)[C@@H]3[C@@H](O)[C@H]12`, for which the Potency was more than 20.6 µM.

Consider `O=S(=O)(O)c1ccc2cc(N=Nc3cc(S(=O)(=O)O)c4cccnc4c3O)ccc2c1`, for which the Potency was more than 46 µM.

As for `CN[C@H]1[C@@H](O[C@@H]2[C@H](O[C@@H]3[C@@H](O)[C@@H](O)[C@@H](N=C(N)N)[C@@H](O)[C@@H]3N=C(N)N)O[C@H](C)[C@@]2(O)C=O)O[C@@H](CO)[C@@H](O)[C@H]1O`, the Potency is more than 20.6 µM.
